Compounds with a hit are over-represented: about 2.5% of the library has one in this group of screens.
iPSC survival up: hiPSC single-cell survival enhancement; ATPlite luminescence; 100% = ROCK inhibitor wells, 0% = DMSO; survival enhancement, % at 20 µM; hit rate 0.044% among 360,000; in the data active means survival enhancement above about 18%;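 further: cells exposed to compounds for 16 hours before the ATP read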
SKN-1 inh: blocks SKN-1 activity in C. elegans; hit rate 0.49% among 360,000; C. elegans VP596 Pgst-4::GFP/RFP ratio, acrylamide-induced, 24 h; inhibition, % at 21.8 µM;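 active means interference check ratio from 0.5 to 1.5 plus GFP to RFP signal ratio inhibition reaching or exceeding a fixed threshold, cut at about 30% in these data, passing the limit was not always enough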
TAG inh: inhibitors of triacylglycerol accumulation; H9c2 cells, Nile Red lipid (TAG) fluorescence; cells loaded with 200 µM oleic acid; inhibition, % at 12.5 µM; hit rate 0.66% among 230,000;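 active means pattern-corrected inhibition of lipid staining of at least 50% with the nuclear-stain viability signal not falling by more than 50%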
CRFR2-BP antag: antagonists of CRF-binding protein/CRF-R2 receptor complex. HEK293 CRF-R2/CRF-BP, CRF-induced calcium fluorescence. hit rate 0.59% among 350,000. AID 588475. inhibition, % at 11.8 µM;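 active means inhibition of the ligand-induced calcium signal above about 50% at the single tested concentration, limit read from the data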
H9c2 protect: modulators protecting cardiomyocytes from myocardial damage | H9c2 cardiomyocytes, H2O2 injury protection, ATPLite, 2 h | protection from H2O2 cell death, % at 20 µM | hit rate 0.63% among 360,000 | AID 588492;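 active means compounds giving at least 50% protection of heart cells from peroxide-induced death in the single-dose screen, raw or plate-pattern-corrected value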
CRFR2-BP ag: CRF-BP/CRF-R2 complex agonism. HEK293 CRF-R2/CRF-BP, calcium dye fluorescence (FLIPR); percent of saturating CRF peptide response. activation, % at 13.2 µM. hit rate 0.46% among 350,000;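 active means activation of at least 50%, plus an integration ratio under a set limit after plate pattern correction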
H9c2 TAG conf: triacylglycerol accumulation inhibition, confirmation; hit rate 71% among 990; H9c2 lipid accumulation, Nile Red fluorescence; cells loaded with 200 µM oleic acid; inhibition, % at 12.5 µM; AID 651629; shares compounds with TAG inh;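 active means mean inhibition across replicates of 40% or more; inactive means mean inhibition below 40%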
A number is an active result.

Screening C/C(=N\NC(=O)c1cccc(N/N=C(\C)c2ccccc2)c1)c1ccccc1 returned iPSC survival up inactive, SKN-1 inh inactive, CRFR2-BP antag inactive, H9c2 protect inactive and CRFR2-BP ag inactive.
`Cc1ccc([N+](=O)[O-])cc1NC(=O)c1ccoc1C` gave iPSC survival up inactive, SKN-1 inh inactive, CRFR2-BP antag inactive, H9c2 protect inactive and CRFR2-BP ag inactive.
`CCN(C(=O)CSc1nc(-c2cccs2)nc2ccccc12)C1CCS(=O)(=O)C1` (stereo not drawn) gave iPSC survival up inactive, SKN-1 inh inactive, TAG inh inactive, CRFR2-BP antag inactive, H9c2 protect inactive and CRFR2-BP ag inactive.
Screening Cc1ccc(F)c(Oc2cc(NN3CCCCC3)c([N+](=O)[O-])cc2[N+](=O)[O-])c1 returned iPSC survival up inactive, SKN-1 inh inactive, TAG inh 50, CRFR2-BP antag inactive, H9c2 protect inactive, CRFR2-BP ag inactive and H9c2 TAG conf inactive.
Screening O=C(Nc1cccc(C(F)(F)F)c1)c1ccco1 returned iPSC survival up inactive, SKN-1 inh inactive, CRFR2-BP antag inactive, H9c2 protect inactive and CRFR2-BP ag inactive.
CN(C)CCN(C(=O)CN1C(=O)c2ccccc2C1=O)c1nc2cc3c(cc2s1)OCO3 was read as iPSC survival up inactive, SKN-1 inh inactive, TAG inh inactive, CRFR2-BP antag inactive, H9c2 protect inactive and CRFR2-BP ag inactive.
CCC(c1nnnn1-c1c(C)cccc1C)N1CCCN(Cc2ccc(F)cc2)CC1 (stereo not drawn) was read as iPSC survival up inactive and SKN-1 inh inactive.
Screening Cc1cccc(N2CN(S(=O)(=O)c3cccc([N+](=O)[O-])c3)c3nc4ccccc4nc32)c1 returned iPSC survival up inactive, SKN-1 inh inactive, TAG inh 54.3, CRFR2-BP antag inactive, H9c2 protect inactive, CRFR2-BP ag inactive and H9c2 TAG conf inactive.
CC(C)=CCNc1ncnc2c1c(C#N)cn2C1OC(CO)C(O)C1O (stereo not drawn) was read as iPSC survival up inactive, SKN-1 inh inactive, TAG inh 58, CRFR2-BP antag inactive, H9c2 protect inactive, CRFR2-BP ag inactive and H9c2 TAG conf 46.
Screening CC(C)NS(=O)(=O)c1ccc(CCC(=O)Nc2cc(Cl)ccc2Oc2ccccc2)cc1 returned iPSC survival up inactive, SKN-1 inh inactive, TAG inh 52, CRFR2-BP antag inactive, H9c2 protect inactive, CRFR2-BP ag inactive and H9c2 TAG conf inactive.
O=C(N/N=C/c1ccccn1)c1cc([N+](=O)[O-])cc([N+](=O)[O-])c1 was read as iPSC survival up inactive, SKN-1 inh inactive, CRFR2-BP antag inactive, H9c2 protect inactive and CRFR2-BP ag inactive.
`Cc1ccc(Cl)cc1NC(=S)N/N=C/c1cccc2ccccc12` gave iPSC survival up inactive, SKN-1 inh inactive, TAG inh 68.6, CRFR2-BP antag inactive, H9c2 protect inactive, CRFR2-BP ag inactive and H9c2 TAG conf 85.2.
Screening CC(=O)Nc1ccc(-c2ccnc3c2CC(C)(C(=O)NCc2ccco2)O3)cc1 (stereo not drawn) returned iPSC survival up inactive, SKN-1 inh inactive, TAG inh inactive and H9c2 protect inactive.
Screening O=C1c2ccccc2C(c2nc3ccccc3[nH]2)N1Cc1ccco1 (stereo not drawn) returned iPSC survival up inactive, SKN-1 inh inactive and H9c2 protect inactive.
`O=C(CCl)N(CCCNC(=O)C(F)(F)F)c1ccc([N+](=O)[O-])cc1` gave iPSC survival up inactive, SKN-1 inh inactive, TAG inh 67.9, CRFR2-BP antag inactive, H9c2 protect inactive, CRFR2-BP ag inactive and H9c2 TAG conf 55.9.
COc1ccccc1-c1cc(NC=O)c2ncc(-c3cccc(C(=O)N(C)C)c3)n2c1 was read as iPSC survival up inactive, SKN-1 inh inactive, TAG inh 59, H9c2 protect inactive and H9c2 TAG conf 68.
`Cc1cc(C)nc(NC(=NCCc2c[nH]c3ccccc23)NC(=O)Nc2ccc(Cl)c(Cl)c2)n1` gave iPSC survival up inactive, SKN-1 inh inactive, TAG inh 67, CRFR2-BP antag inactive, H9c2 protect inactive, CRFR2-BP ag inactive and H9c2 TAG conf 70.
COc1ccc(Cn2cc(Cn3c4ccccc4c(=O)n3C(C)C)nn2)cc1 was read as iPSC survival up inactive, SKN-1 inh inactive and H9c2 protect inactive.
Screening C[C@H](CO)N1C[C@H](C)[C@H](CN(C)S(=O)(=O)c2ccc(Cl)cc2)OCc2ccccc2-c2c(n(C)c3ccccc23)C1=O returned iPSC survival up inactive, SKN-1 inh inactive, TAG inh 51, CRFR2-BP antag inactive, H9c2 protect inactive, CRFR2-BP ag inactive and H9c2 TAG conf 80.
Cc1cc(NC(=O)CS(=O)c2cn(Cc3cccc(Cl)c3)c3ccccc23)no1 (stereo not drawn) was read as iPSC survival up inactive, SKN-1 inh inactive, TAG inh inactive and H9c2 protect inactive.
For CC(=O)c1c(C(C)=O)c(C)n(-c2cccc3cccnc23)c1C the results were iPSC survival up inactive, SKN-1 inh inactive, TAG inh inactive, CRFR2-BP antag inactive, H9c2 protect inactive and CRFR2-BP ag inactive.
`O=S(=O)(c1ccc(N2CCN(c3ccc(F)cc3)CC2)cc1)N1CCCC1` gave iPSC survival up inactive, SKN-1 inh inactive, CRFR2-BP antag inactive, H9c2 protect inactive and CRFR2-BP ag inactive.
Screening Cc1cc(C)cc(CC(=O)N2CCC2(C)C(=O)NS(=O)(=O)c2ccc(Cl)s2)c1 (stereo not drawn) returned iPSC survival up inactive, SKN-1 inh inactive, TAG inh 74.9, H9c2 protect inactive and H9c2 TAG conf inactive.
`COc1cc(C2C3=C(COC3=O)Oc3cc4c(cc32)OCO4)ccc1O` (stereo not drawn) gave iPSC survival up inactive, SKN-1 inh inactive, TAG inh 55, CRFR2-BP antag inactive, H9c2 protect inactive, CRFR2-BP ag inactive and H9c2 TAG conf 71.
Screening Cc1cc(=O)oc2cc(OCC(=O)N3CCN(C(=O)C4COc5ccccc5O4)CC3)ccc12 (stereo not drawn) returned iPSC survival up inactive, SKN-1 inh inactive, CRFR2-BP antag inactive, H9c2 protect inactive and CRFR2-BP ag inactive.
`O=C1NC(c2cccc3ccccc23)Nc2ccc(Cl)cc21` (stereo not drawn) gave iPSC survival up inactive, SKN-1 inh inactive, TAG inh 52.1, CRFR2-BP antag inactive, H9c2 protect inactive, CRFR2-BP ag inactive and H9c2 TAG conf inactive.
CCCCC(CC)CNC(=O)c1ncn[nH]1 (stereo not drawn) was read as iPSC survival up inactive, SKN-1 inh inactive, CRFR2-BP antag inactive, H9c2 protect inactive and CRFR2-BP ag inactive.

Source: PubChem BioAssay
